“And” between values parts separate entries of the source, which are not always exact repeats. Identical values can stand only once. Results filed as inconclusive are left out. Values without a mark were called inactive. The source made the active and inactive calls. Calls follow the shape of the dose curve; as a rule, active = well fitted curve in the direction sought with a large enough effect; inconclusive = small, poorly fitted or top-dose-only effect, or another doubt; inactive = no such curve, though single readings can be large or run the other way.
Each molecule was assayed against Lysosomal acid glucosylceramidase (Homo sapiens) (UniProt P04062) (assay: qHTS Assay for Inhibitors and Activators of N370S glucocerebrosidase as a Potential Chaperone Treatment of Gaucher Disease: Primary Screen Confirmation). Details: N370S glucocerebrosidase enzyme activity, fluorogenic substrate; series mostly up to 54 µM; activity change, negative = inhibition: at the top concentration.
Chain of Lysosomal acid glucosylceramidase (Homo sapiens) (P04062 whole entry N409S): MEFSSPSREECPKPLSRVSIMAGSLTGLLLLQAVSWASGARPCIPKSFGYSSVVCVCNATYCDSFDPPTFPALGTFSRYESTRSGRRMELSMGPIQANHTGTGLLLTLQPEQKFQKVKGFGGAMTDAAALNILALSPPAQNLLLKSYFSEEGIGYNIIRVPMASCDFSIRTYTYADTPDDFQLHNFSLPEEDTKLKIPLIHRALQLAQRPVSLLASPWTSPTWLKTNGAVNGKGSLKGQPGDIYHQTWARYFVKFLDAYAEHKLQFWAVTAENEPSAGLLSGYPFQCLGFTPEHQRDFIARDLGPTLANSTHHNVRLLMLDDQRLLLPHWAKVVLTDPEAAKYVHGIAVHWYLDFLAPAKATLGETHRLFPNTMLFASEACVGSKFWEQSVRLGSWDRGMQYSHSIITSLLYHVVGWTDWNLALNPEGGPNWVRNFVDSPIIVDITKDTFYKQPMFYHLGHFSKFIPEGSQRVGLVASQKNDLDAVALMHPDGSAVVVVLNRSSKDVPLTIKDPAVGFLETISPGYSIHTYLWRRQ
Description: NIH Chemical Genomics Center [NCGC]
NIH Molecular Libraries Probe Production Centers Network [MLPCN]
Assay Submitter (PI): Wei Zheng
Glucocerebrosidase (GC) catalyzes the hydrolysis of beta-glucocerebroside to glucose and ceramide in lysosomes. Mutations in the glucocerebrosidase gene result in Gaucher disease, an autosomal recessive lysosomal storage disorder. Many of the mutations encountered in patients with Gaucher disease are missense alterations that may cause misfolding, decreased stability and/or mistrafficking of this lysosomal protein. […] These inhibitors include iminosugar analogs and three non-iminosugar inhibitors identified from a previous HTS of 62,000 compounds with the wild type recombinant enzyme. However, the enhancement of enzyme activity by the chaperone action of an enzyme inhibitor must be balanced against the direct inhibition of the enzyme. An enzyme activator could also function as a chaperone by binding to the enzyme and helping to correct its misfolding and mistrafficking. While activators for GC have not yet been identified, they may have better therapeutic potential than inhibitors. Therefore the discovery and development of chemical activators may provide a new strategy for the chaperone therapy.
We have optimized a new assay using N370S mutant GC derived from the spleen of a Gaucher patient. […] In addition, the MLPCN compound library has expanded, which increases the chance of finding new and better probes.
NCGC Assay Protocol Summary:
This is a fluorogenic enzyme assay with 4-methylumbelliferyl-beta-D-glucopyranoside as the substrate and N370S glucocerebrosidase from human spleen homogenate as the enzyme preparation. Upon the hydrolysis of this fluorogenic substrate, the resulting product, […] which can be detected by a standard fluorescence plate reader. Data were normalized to the controls for basal activity (without enzyme) and 100% activity (with enzyme). The AC50 values were determined from concentration-response data modeled with the standard Hill equation.
Assay buffer: 50 mM citric acid (titrated with potassium phosphate to pH 5.0), 100 mM potassium chloride, 10 mM sodium chloride, 1 mM magnesium chloride, 0.01% Tween-20.
1536-well assay protocol:
(1) Add 2 ul/well of spleen homogenate (27 ug final)
(2) Add 23 nL compounds in DMSO solution. The final titration was 0.5 nM to 58 uM.
(3) Add 2 ul of substrate (1 mM final)
(4) Incubate at 37C for 40 min.
(5) Add 2 ul stop solution (1M NaOH and 1M Glycine mixture, pH 10)
(6) Detect the assay plate in a ViewLux plate reader (PerkinElmer) with Ex=365 nm and Em=440nm.
Keywords: Glucocerebrosidase, beta-glucosidase, Gaucher Disease, pharmacological chaperone, chaperone therapy, high throughput screening, glucocerebrosidase inhibitor, MLSMR, MLSCN, NIH Roadmap, qHTS and NCGC
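For activity change, negative = inhibition in this document: 0% = enzyme with DMSO and -100% = no enzyme basal signal.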
Potency is read from the fitted curve at half-maximal effect.

| Compound | Potency | activity change, negative = inhibition [%] |
| --- | --- | --- |
| Cc1ccccc1-c1nccc(NCc2cccs2)n1 | 15.8 µM (active) | – |
| Cc1cccc(NC(=O)Nc2cccc(C)n2)n1 | – | 25.9 |
| O=S(=O)(c1ccc(F)cc1)N1CCN(c2nc(-c3ccc(F)cc3)nc3cc(Cl)ccc23)CC1 | – | -2.14 |
| S=C(NCCCc1cnc[nH]1)NCCN(Cc1ccc(Cl)c(Cl)c1)c1ccc(Br)cn1 | 2.06 µM (active) | – |
| CC(=O)c1ccc(S(=O)(=O)N2CCN(c3nc(-c4cccs4)nc4ccccc34)CC2)cc1 | 1.79 µM (active) | – |
| S=C(NCCCc1cnc[nH]1)NCCCN(Cc1ccc(Cl)c(Cl)c1)c1ccc(Br)cn1 | 650 nM (active) and 579 nM (active) | – |
| COc1ccc(S(=O)(=O)N2CCN(c3nc(-c4cccs4)nc4ccccc34)CC2)cc1OC | 1.16 µM (active) | – |
| Cc1ccc(S(=O)(=O)N2CCN(c3nc(-c4cccs4)nc(C)c3C)CC2)cc1 | 2.84 µM (active) | – |
| S=C(NCCCc1cnc[nH]1)NCCCN(Cc1ccccc1)c1ccc(Br)cn1 | 5.79 µM (active) | – |
| O=C(Nc1ccccc1)Nc1ccccc1 | inactive | – |
| CN(CCN(C)c1nc(-c2cccs2)nc2ccccc12)C(=O)OC(C)(C)C | 5.8 µM (active) | – |
| CN(CCO)c1nc(-c2cccs2)nc2ccccc12 | – | -23.1 |
| CCOC(=O)c1ccccc1S(=O)(=O)N1CCN(c2nc(-c3cccs3)nc3ccccc23)CC1 | 0.366 µM (active) | – |
| NCCCN(Cc1ccc(Cl)c(Cl)c1)c1ccc(Br)cn1 | 18.3 µM (active) | – |
| O=S(=O)(c1ccc2c(Cl)cccc2c1)N1CCN(c2nc(-c3cccs3)nc3ccccc23)CC1 | 2.01 µM (active) | – |
| N#Cc1cccc(S(=O)(=O)N2CCN(c3nc(-c4cccs4)nc4ccccc34)CC2)c1 | 2.01 µM (active) | – |
| O=C(/C=C/c1ccc(O)cc1)c1ccc(O)cc1O | 11.2 µM (active) | – |
| CC(C)C(C)NC(=O)CSc1nc2scc(-c3ccco3)c2c(=O)n1-c1ccccc1 (stereo not given) | – | 6.41 |
| COc1ccc(N(CC(=O)NC2CCCCC2)S(=O)(=O)c2c(C)[nH]c(=O)[nH]c2=O)cc1 | 11.2 µM (active) | – |
| Cc1nc2nc(-c3ccc(F)cc3)cn2nc1C | – | 10.6 |

| Compound | Potency | activity change, negative = inhibition [%] |
| --- | --- | --- |
| Cc1cc(C)cc(N(CC(=O)Nc2ccc(C(F)(F)F)cc2)S(=O)(=O)c2c(C)[nH]c(=O)[nH]c2=O)c1 | 2.59 µM (active) | – |
| Cc1cccn2c(=O)c3cc(C(=O)NCCc4ccccc4)sc3nc12 | – | 8.55 |
| Oc1cccc(Nc2nc(-c3ccccc3Cl)nc3ccccc23)c1 | 2.06 µM (active) | – |
| CCN1CCN(c2nc3c(C)cccn3c(=O)c2/C=C(\C#N)C(=O)NCCOC)CC1 | – | 25.1 |
| CCN(Cc1ccccc1)c1ccc(Br)cn1 | – | -10.6 |
| Cc1ccc(S(=O)(=O)N2CCN(c3nc(-c4cccs4)nc4ccccc34)CC2)c(C)c1 | 0.291 µM (active) | – |
| O=S(=O)(c1ccccc1)N1CCN(c2nc(-c3ccc(F)cc3)nc3cc(Cl)ccc23)CC1 | – | 5.84 |
| CCCCN(CCCN)c1ccc(Br)cn1 | – | -10.7 |
| O=C(Nc1cnn(Cc2ccc(F)cc2)c1)c1cnn2c(C(F)F)cc(-c3ccccc3)nc12 | – | 42.8 |
| O=S(=O)(c1ccccc1Cl)N1CCN(c2nc(-c3cccs3)nc3ccccc23)CC1 | 1.16 µM (active) and 259 nM (active) | – |
| N=c1c2c(-c3ccccc3)c(-c3ccccc3)n(Cc3ccco3)c2ncn1CCCn1ccnc1 | 12.6 µM (active) | – |
| Cc1cc(C)n2ncc(C(=O)Nc3cccc(O)c3)c2n1 | – | -2.41 |
| O=S(=O)(c1cccc(Br)c1)N1CCN(c2nc(-c3cccs3)nc3ccccc23)CC1 | 2.53 µM (active) | – |
| Cc1cc2[nH]c(=O)c(=O)[nH]c2cc1S(=O)(=O)N1CCN(c2cccc(C(F)(F)F)c2)CC1 | 5.17 µM (active) | – |
| CC(C)(C)c1cccc(S(=O)(=O)N2CCN(c3nc(-c4cccs4)nc4ccccc34)CC2)c1 | 1.63 µM (active) | – |
| CCOc1ccc(N(CC(=O)NC2CCCCCC2)S(=O)(=O)c2c(C)[nH]c(=O)[nH]c2=O)cc1 | 7.94 µM (active) | – |
| COc1ccc2cc(C(=O)NCc3ccccc3)c(=O)oc2c1 | – | 1.63 |
| CC(=O)c1cccc(S(=O)(=O)N2CCN(c3nc(-c4cccs4)nc4ccccc34)CC2)c1 | 2.25 µM (active) | – |
| Cc1ccc(S(=O)(=O)N2CCN(c3nc(-n4cnc5ccccc54)nc4ccccc34)CC2)cc1 | – | -3.07 |
| Cc1ccc(S(=O)(=O)N(C)CCCN(C)c2nc(-c3cccs3)nc3ccccc23)cc1 | 2.53 µM (active) | – |

Reference: PubChem BioAssay AID2590 (National Center for Advancing Translational Sciences (NCATS), 2010)
